Measurements: PubChem BioAssay (NCI)
The panel holds about 83,000 compounds, 20% with a hit somewhere; the sample as a whole holds those more often.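 Plates (96-well) were seeded with cells, treated with compound at one concentration, and incubated for 48 hours before percent growth was determined.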 Unmarked numbers belong to inactive results. Calls of active or inactive are those of the source.

Tested on: HS 578T breast
Assay: NCI-60 one-dose screen, 48 h (100 = growth as untreated, 0 = no growth, -100 = all killed)
Settings: 10 µM unless noted
Method: Growth inhibition of the HS 578T human tumor cell line is measured as a screen for anti-cancer activity. Cells are grown in 96 well plates and exposed to the test compound for 48 hours. Compounds are tested at a single concentration, which is 10^-5 M for most compounds. The reported endpoint is percent growth (GI% or GIPRCNT), where numbers from 0 - 100% represent growth inhibition, and numbers from -100% - 0 represent cell death. For example, a value of 40 represents 60% growth inhibition. A value of 0 means no net growth occurred over the course of the experiment. A value of -40 indicates 40% of cells at the beginning of the experiment died by the end of the experiment. A value of -100 means all cells are dead at the end of the experiment.
NCI-60 Human Tumor Cell Lines Screen was performed using the standard one-dose NCI protocol, which is described in more detail at https://dtp.cancer.gov/discovery_development/nci-60/default.htm.
Compounds with GIPRCNT values below 10 were considered active. Activity score was based on GIPRCNT using the following formula: […]
Score is 0 for GIPRCNT values of 100 or above, 50 for GIPRCNT values of 0, and 100 for GIPRCNT values of -100.

SMILES	growth
COc1cc(O)c2c(=O)c3c(CC=C(C)C)cc(OC)c(O)c3oc2c1	36.1%
O=C(c1cccc(N2CCOCC2)n1)c1c[nH]c2ccccc12	89.2%
C=C1CC[C@@H]2C(C)(C)[C@H](O)CC[C@@]2(C)[C@@H]1COc1ccc2ccc(=O)oc2c1	69.8%
COCCOC(C)C(/C=N/NC(N)=S)=N/NC(N)=S (stereo not given)	83.3%
Fc1ccc2[nH]cc(-c3nc(-c4c[nH]c5c(Cl)nccc45)cs3)c2c1	39%
Nc1c(Br)cc2c(c1Br)Cc1cc([N+](=O)[O-])ccc1-2	104%
CCOC(=O)C1=C(c2ccccc2)N=C2N(c3ccccc3)N=C(C(C)=O)N2C1c1ccc(F)cc1 (stereo not given)	92.1%
Cn1cc(-c2nc3c(F)cc4[nH]ncc4c3c3c2CCCC3)c(C(F)(F)F)n1	18%
COC1C(O)CC(OC2CC(OC3CC(O[C@@H]4C(=O)c5c(cc6cc(OC7CC(OC8CC(O)C(O)C(C)O8)C(O)C(C)O7)c(C)c(O)c6c5O)CC4[C@H](OC)[C@@H](O)C(C)=O)OC(C)C3O)OC(C)C2O)OC1C (stereo not given in full)	21.7%
Nc1ncnc2c1N=C(c1ccc(F)cc1)CC(c1cccc(Nc3ccnc4cc(Cl)ccc34)c1)N2 (stereo not given)	68.3%
c1csc(-c2cn3nc(-c4c[nH]c5ccccc45)sc3n2)c1	29.1%
COc1ccc(C=Nc2c(C(=O)Nc3cccc(Cl)c3C)sc3nc(C)c(C(=O)/C=C/c4ccc(OC)cc4)cc23)cc1	-1.89% (active)
Cc1ncc(C(=O)Nc2ccc(CN3CCN(C)CC3)c(C(F)(F)F)c2)cc1C#Cc1cnc(N)c2ccc(C#N)cc12	-8.89% (active)
CCCCO[C@@H]1C=C2[C@H]3CC(C)(C)C(=O)C[C@]3(C(=O)O[C@@H]3O[C@H](CO[C@@H]4O[C@H](CO)[C@@H](OC5OC(C)C(O)C(O)C5O)[C@H](O)[C@H]4O)[C@@H](O)[C@H](O)[C@H]3O)CC[C@@]2(C)[C@]2(C)CC[C@H]3C(C)(C)C(=O)CC[C@]3(C)[C@@H]12 (stereo not given in full)	85.4%
FC(F)(F)c1[nH]ncc1-c1nc2ccc3[nH]ncc3c2c2c1CCCC2	-3.07% (active)
COC(=O)[C@@]12CC=C(C)[C@]3(C[C@H](c4ccoc4)OC3=O)[C@H]1C=C[C@@H](O)[C@@]2(O)C(=O)OC	111%
O=c1oc2c(cnc3ccccc32)cc1-c1cccc(Cl)c1	105%
COC12C=C/C(=C(/C(=O)OCc3csc(SC)n3)C(=O)CCCCCCCCC3(OC)C=C/C(=C(/C(=O)OCc4cnc(SC)s4)C(=O)CCCCCCCC1)O3)O2 (stereo not given)	57.2%
O=C1C=CC2(O)OC/C(=C\c3ccccc3)C(O)=C2C1=O (stereo not given)	39%
CCCN(CCSSCCNc1nc(N(C)O)nc(N(C)O)n1)c1nc(N(C)O)nc(N(C)O)n1	131%

SMILES	growth
Cc1c2cnccc2c(C)c2c1c1cc(CO)ccc1n2C	-13.1% (active)
O=C1/C(=C/c2c[nH]c(=O)[nH]c2=O)SC(=S)N1Cc1ccccc1	89%
COc1ccc2cc(C(=O)N3CCC([C@@H](C)C(=O)NCc4ccc5c(c4)OCO5)CC3)[nH]c2c1	22.9% [50 µM]
O=C(Nc1ccc(Nc2ccncc2)cc1)c1ccc(Nc2ccnc3ccc([N+](=O)[O-])cc23)cc1	110%
CC(C)C1C2=C(NCCN1C(=O)c1ccncc1)C(C)(C)N(Cc1ccccc1)C2=O (stereo not given)	109%
COc1ccc2cc(-c3nc4ccc(C)cn4c3NCc3ccco3)c(=O)[nH]c2c1	65.3%
COC(=O)c1c(C)nc(C)c2c1C(=O)C=C(NCc1ccccc1)C2=O	116%
Cc1nn(C)c2ncnc(N/N=C/c3cccc(O)c3O)c12	52.3%
C=C[C@@]1(C)CC(=O)[C@@H](C(C)(C)c2cn(C)c3ccc(Br)cc23)C[C@@H]1O[Si](C)(C)C(C)(C)C	112%
O=[N+]([O-])c1c(O)c(Cl)cc(Cl)c1Cl	117%
O=Nc1ccc(NC(=O)Nc2ccc([N+](=O)[O-])cc2)cc1	91.6%
COc1cc(C=Nc2oc(-c3ccccc3)c(-c3ccccc3)c2C#N)cc(CN2CCCC2)c1O	90.2%
O=C(O)CC(C(=O)O)/C(=C\c1ccccc1)c1ccccc1 (stereo not given)	105%
Cc1cc(N2CCN(CC(=O)Nc3ccc4c(ccn4Cc4ccccc4)c3)CC2)nc(N2CCOCC2)n1	82.8%
COC(=O)c1ccc2cc(OC)c(OC)cc2c1	105%
NCCCNc1nc2ccccc2c2c(=O)c3cc(Cl)ccc3sc12	43%
CN1CCOCCN(C)Cc2ccc3ccc(cc3c2)CN(C)CCOCCN(C)Cc2ccc3ccc(cc3c2)C1	90.6%
Clc1ccc(-c2nc(C(Cl)Cl)nc3cc(-c4ccccc4)nn23)cc1	-4.46% (active)
COc1ccc(/C=C2\CN(C(=O)C(Cl)Cl)C/C(=C\c3ccc(OC)c(OC)c3)C2=O)cc1OC	21.1%
Cc1ccc(O)c(NC(=O)c2cccc(Nc3ccnc(C(F)(F)F)c3)c2)c1	93%
